According to PubChem BioAssay (Tox21):
Records with an inconclusive call do not appear. Active and inactive are the calls of the source. Unless noted, the call rests on the fitted dose curve; in most records, active means well fitted curve in the direction sought with a large enough effect in the repeat runs; inconclusive means weak or mixed curves; inactive means no such curve, though single readings can be large; an effect the other way counts as inactive or inconclusive.

Assays:
[1] = qHTS assay to test for compound auto fluorescence at 535 nm (green) in HEK293 cells (AID 720680)
[2] = qHTS assay to test for compound auto fluorescence at 460 nm (blue) in HEK293 cell free culture (AID 720681)
Procedure, shortened: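 Blue fluorescence (Ex 405/Em 460 nm, triamterene-equivalent) was read immediately after pin transfer of compound or DMSO into medium (DMEM, 10% FBS) without cells.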

[3] = qHTS assay to test for compound auto fluorescence at 535 nm (green) in HEK293 cell free culture (AID 720682)
Procedure, shortened: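 Read-out: 485/535 nm fluorescence intensity, calibrated against fluorescein. Medium only (DMEM + 10% FBS, no cells); test compound or DMSO vehicle added by pintool before plate reading.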

[4] = qHTS assay to test for compound auto fluorescence at 590 nm (red) in HEK293 cell free culture (AID 720683)
Procedure, shortened: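 Red-channel autofluorescence of compounds in culture medium (DMEM, 10% FBS), no cells, measured at 540/590 nm. Rose Bengal sodium is the reference fluorophore for equivalence.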

[5] = qHTS assay to test for compound auto fluorescence at 590 nm (red) in HepG2 cell free culture (AID 720684)
Procedure, shortened: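 Plate contents were MEM with 10% FBS plus test compound or DMSO, no cells. Fluorescence was recorded with 540 nm excitation and 590 nm emission.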

[6] = qHTS assay to test for compound auto fluorescence at 460 nm (blue) in HepG2 cell free culture (AID 720685)
Procedure, shortened: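 Compound (23 nL) or DMSO pinned into cell-free MEM with 10% FBS; blue fluorescence read at 405/460 nm excitation/emission, expressed as auto-fluorescence equivalency to triamterene.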

[7] = qHTS assay to test for compound auto fluorescence at 535 nm (green) in HepG2 cell free culture (AID 720686)
[8] = qHTS assay to test for compound auto fluorescence at 460 nm (blue) in HepG2 cells (AID 720687)
Procedure, shortened: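 Blue-channel autofluorescence (Ex/Em 405/460 nm, triamterene-equivalent) was measured after 1 hr compound exposure at 37 C, 5% CO2. Cells were HepG2, plated overnight at 37 C in MEM plus 10% FBS.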

[9] = biological target: Glucocorticoid receptor (Homo sapiens) (UniProt P04150); assay: qHTS assay to identify small molecule agonists of the glucocorticoid receptor (GR) signaling pathway (AID 720691; active means well fitted activation curve with a large enough effect in the signal ratio in the repeat runs, not every such curve was filed as active; the % refers to the signal ratio)
Procedure, shortened: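 GR-bla HeLa cells carrying a GRE-driven beta-lactamase reporter, exposed to compounds for 18 h at 37 C. Reporter activation read as fluorescence after 2 h with LiveBLAzer B/G FRET substrate at room temperature.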

[10] = biological target: Glucocorticoid receptor (Homo sapiens) (UniProt P04150); assay: qHTS assay to identify small molecule antagonists of the glucocorticoid receptor (GR) signaling pathway (AID 720692; active means well fitted inhibition curve with a large enough effect in the signal ratio in the repeat runs, not every such curve was filed as active; the % refers to the signal ratio)
Procedure, shortened: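 GR-bla HeLa cells carrying a GRE-driven beta-lactamase reporter received compound after 4 h plating, then dexamethasone (5 nM final). After 18 h at 37C, the FRET substrate was loaded for 2 h at room temperature and fluorescence read.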

[11] = qHTS assay to identify small molecule antagonists of the glucocorticoid receptor (GR) signaling pathway - cell viability counter screen (AID 720693); further: nearly all actives have a fitted effect of over 55% in size
[12] = qHTS assay for identifying genotoxic compounds that show differential cytotoxicity against isogenic chicken DT40 cell lines with known DNA damage response pathways - wild type cell line (AID 743012); further: nearly all actives have a fitted effect of over 60% in size
Procedure, shortened: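 Wild-type DT40 cells (300/well) exposed to compounds for 40 hours at 37 C/5% CO2. Viability read by CellTiter-Glo luminescence after 30 min at room temperature.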

[13] = qHTS assay for identifying genotoxic compounds that show differential cytotoxicity against isogenic chicken DT40 cell lines with known DNA damage response pathways - Rev3 mutant cell line (AID 743014); further: nearly all actives have a fitted effect of over 55% in size
[14] = qHTS assay to identify small molecule antagonists of the androgen receptor (AR) signaling pathway - cell viability counter screen (AID 743033; further: nearly all actives have a fitted effect of over 45% in size)
[15] = qHTS assay to identify small molecule antagonists of the androgen receptor (AR) signaling pathway using the MDA cell line - cell viability counter screen (AID 743041; further: nearly all actives have a fitted effect of over 45% in size)
Procedure, shortened: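 R1881-driven MDA-kb2 AR-luc cells, 3,000/well, were dosed with library compounds for 16 h; cell health came from CellTiter-Fluor fluorescence in the reporter wells.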

[16] = qHTS assay for identifying genotoxic compounds that show differential cytotoxicity against isogenic chicken DT40 cell lines with known DNA damage response pathways - Rad54/Ku70 mutant cell line (AID 743015); further: nearly all actives have a fitted effect of over 60% in size
[17] = biological target: Androgen receptor (Homo sapiens) (UniProt P10275); assay: qHTS assay to identify small molecule antagonists of the androgen receptor (AR) signaling pathway (AID 743035; active means well fitted inhibition curve with a large enough effect in the signal ratio in the repeat runs, not every such curve was filed as active; the % refers to the signal ratio)
Procedure, shortened: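 HEK293 cells stably carrying UAS-beta-lactamase reporter, 2,000/well, given compounds plus R1881 agonist and incubated 16 h at 37C. LiveBLAzer B/G FRET substrate then added for 2 h at room temperature before fluorescence reading.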

[18] = biological target: Androgen receptor (Homo sapiens) (UniProt P10275); assay: qHTS assay to identify small molecule agonists of the androgen receptor (AR) signaling pathway (AID 743036; active means well fitted activation curve with a large enough effect in the signal ratio in the repeat runs, with a control signal flat, not every such curve was filed as active; the % refers to the signal ratio)
Procedure, shortened: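 HEK293 cells stably carrying a UAS-driven beta-lactamase reporter (GeneBLAzer AR-UAS-bla-GripTite) were plated at 2,000 cells/well, rested 4 h at 37C, then exposed to compounds in DMSO for 16 h. LiveBLAzer B/G FRET substrate was added for 2 h at room temperature; fluorescence read.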

[19] = biological target: Androgen receptor (Homo sapiens) (UniProt P10275); assay: qHTS assay to identify small molecule agonists of the androgen receptor (AR) signaling pathway using the MDA cell line (AID 743040; further: nearly all actives have a fitted effect of over 20% in size)
Procedure, shortened: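 After a 5 h incubation at 37C and 0% CO2, MDA-kb2 reporter cells were dosed with compounds in DMSO and kept 16 h under the same conditions. Luciferase activity was then read as luminescence with ONE-Glo.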

[20] = biological target: Androgen receptor (Homo sapiens) (UniProt P10275); assay: qHTS assay to identify small molecule antagonists of the androgen receptor (AR) signaling pathway using the MDA cell line (AID 743042; further: nearly all actives have a fitted effect of over 55% in size)
Procedure, shortened: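 Antagonist mode: compounds plus R1881 agonist added to MDA-kb2 AR-luc cells, incubated 16 h at 37C. Luciferase reporter luminescence quantified, with multiplexed CellTiter-Fluor readout for cell viability.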

Measured: Potency

Sequence of Androgen receptor (Homo sapiens) (P10275 whole entry, looked up): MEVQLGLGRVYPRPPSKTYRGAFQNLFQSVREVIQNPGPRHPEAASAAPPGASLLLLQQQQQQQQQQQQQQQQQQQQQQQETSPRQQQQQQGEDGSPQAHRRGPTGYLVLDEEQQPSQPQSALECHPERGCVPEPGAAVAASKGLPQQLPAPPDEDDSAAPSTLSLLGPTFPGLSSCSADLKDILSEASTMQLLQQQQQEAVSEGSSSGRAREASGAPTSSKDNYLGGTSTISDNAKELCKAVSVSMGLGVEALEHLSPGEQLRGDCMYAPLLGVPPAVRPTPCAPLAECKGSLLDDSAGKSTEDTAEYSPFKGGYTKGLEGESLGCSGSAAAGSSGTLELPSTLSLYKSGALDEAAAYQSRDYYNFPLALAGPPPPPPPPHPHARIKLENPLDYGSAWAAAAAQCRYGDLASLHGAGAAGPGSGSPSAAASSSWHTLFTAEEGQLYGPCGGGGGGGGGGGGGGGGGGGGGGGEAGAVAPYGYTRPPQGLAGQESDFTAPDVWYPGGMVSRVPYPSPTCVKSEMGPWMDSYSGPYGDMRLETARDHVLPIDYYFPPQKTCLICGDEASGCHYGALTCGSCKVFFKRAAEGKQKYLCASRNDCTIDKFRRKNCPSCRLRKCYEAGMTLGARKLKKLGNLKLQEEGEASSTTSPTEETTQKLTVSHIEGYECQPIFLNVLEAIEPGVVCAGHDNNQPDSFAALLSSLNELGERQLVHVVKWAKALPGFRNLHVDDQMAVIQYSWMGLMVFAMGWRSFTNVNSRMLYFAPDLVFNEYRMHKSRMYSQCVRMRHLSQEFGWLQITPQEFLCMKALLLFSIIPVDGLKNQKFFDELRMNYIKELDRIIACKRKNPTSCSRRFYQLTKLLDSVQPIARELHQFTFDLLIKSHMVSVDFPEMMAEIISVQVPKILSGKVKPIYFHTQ
Sequence of Glucocorticoid receptor (Homo sapiens) (P04150 whole entry, looked up): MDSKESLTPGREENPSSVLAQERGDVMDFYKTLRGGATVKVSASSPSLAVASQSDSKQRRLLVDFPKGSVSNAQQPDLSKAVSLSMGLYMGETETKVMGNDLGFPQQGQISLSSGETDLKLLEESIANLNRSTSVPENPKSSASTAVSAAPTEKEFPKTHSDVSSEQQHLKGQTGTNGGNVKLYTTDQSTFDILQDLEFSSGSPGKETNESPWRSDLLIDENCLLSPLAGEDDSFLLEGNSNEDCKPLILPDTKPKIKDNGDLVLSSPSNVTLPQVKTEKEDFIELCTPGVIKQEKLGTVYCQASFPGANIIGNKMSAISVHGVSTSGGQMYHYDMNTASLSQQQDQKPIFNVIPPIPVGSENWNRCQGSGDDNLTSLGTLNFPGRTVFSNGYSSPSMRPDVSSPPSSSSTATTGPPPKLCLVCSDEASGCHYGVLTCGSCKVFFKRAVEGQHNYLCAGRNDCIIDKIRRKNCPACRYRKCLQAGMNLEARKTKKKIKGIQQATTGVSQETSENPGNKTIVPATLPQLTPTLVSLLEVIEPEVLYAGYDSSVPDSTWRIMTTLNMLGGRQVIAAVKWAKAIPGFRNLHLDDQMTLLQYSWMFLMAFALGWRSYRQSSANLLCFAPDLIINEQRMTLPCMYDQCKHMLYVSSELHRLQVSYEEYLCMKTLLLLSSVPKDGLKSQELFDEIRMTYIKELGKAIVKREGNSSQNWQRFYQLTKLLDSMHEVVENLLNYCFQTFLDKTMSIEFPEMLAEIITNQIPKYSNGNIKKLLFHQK

Cc1ccc(C#N)cc1
inactive: [1] | [2] | [3] | [4] | [5] | [6] | [7] | [8] | [9] | [10] | [11] | [12] | [13] | [14] | [15]

Brc1c(NC2=NCCN2)ccc2nccnc12
inactive: [1] | [2] | [3] | [4] | [5] | [6] | [7] | [8] | [9] | [10] | [11] | [12] | [13] | [15]

COC(=O)NN
inactive: [1] | [2] | [3] | [4] | [5] | [6] | [7] | [8] | [9] | [10] | [12] | [13] | [16] | [14] | [15]

O=C(O)Cc1ccc(CCNS(=O)(=O)c2ccc(Cl)cc2)cc1
inactive: [1] | [2] | [3] | [4] | [5] | [6] | [7] | [8] | [9] | [10] | [11] | [12] | [13] | [14] | [15]

C=CCOCC(CC)(CO)COCC=C
inactive: [1] | [2] | [3] | [4] | [5] | [6] | [7] | [8] | [9] | [11] | [12] | [13] | [16] | [14] | [15]

Cc1cccn2c(=O)c(-c3nnn[nH]3)cnc12
inactive: [1] | [2] | [3] | [4] | [5] | [6] | [7] | [8] | [9] | [10] | [11] | [12] | [16] | [14] | [15]

CC(=O)Nc1c(I)cc(I)c(C(=O)O)c1I
inactive: [1] | [2] | [3] | [4] | [5] | [6] | [7] | [8] | [9] | [10] | [12] | [13] | [16] | [15]

CCCCCCCCCCCC
inactive: [1] | [2] | [3] | [4] | [5] | [6] | [7] | [8] | [9] | [10] | [11] | [12] | [13] | [14] | [15]

CC(C)(O)C(=O)c1ccccc1
inactive: [1] | [2] | [3] | [4] | [5] | [6] | [7] | [8] | [9] | [10] | [11] | [12] | [13] | [14] | [17] | [18] | [19] | [15] | [20]
